# From PubChem BioAssay
# TEAD-YAP inh – TEAD-YAP interaction inhibition; HEK-TIYL cells, TEAD-Gal4/YAP UAS-luciferase luminescence; inhibition, % at 9.12 µM; hit rate 1.4% among 640,000; AID 1259422; in the data active = inhibition above about 32%;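 also: 0% = median of test compound wells and 100% = reference inhibitor wells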
# MITF inh – blocks human microphthalmia-associated transcription factor; AlphaScreen MITF homodimerization, bead proximity signal; inhibition, % at 2.6 µM; hit rate 0.91% among 650,000; AID 1259374; in the data active = inhibition above about 50%;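 also: 0% = vehicle wells with protein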
# FBW7 activator – activators of human E3 ligase FBW7; AlphaScreen FBW7–phospho-cyclin E peptide binding, activator screen; normalized activity (activation), % at 26.1 µM; hit rate 0.13% among 650,000; AID 1259310; in the data active = normalized activity above about 1.9%;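 also: purified mutant Fbw7 with reduced substrate affinity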
# GPR151 ag – activates the human receptor GPR151 | PathHunter beta-arrestin GPR151 cells, luminescence | activation, % at 11.2 µM | hit rate 1% among 650,000 | AID 1508602; in the data active = activation above about 4.9%;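 also: 0% = median of compound wells and 100% = cells with positive control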
# Target sequence (Q8TDV0 whole entry, looked up): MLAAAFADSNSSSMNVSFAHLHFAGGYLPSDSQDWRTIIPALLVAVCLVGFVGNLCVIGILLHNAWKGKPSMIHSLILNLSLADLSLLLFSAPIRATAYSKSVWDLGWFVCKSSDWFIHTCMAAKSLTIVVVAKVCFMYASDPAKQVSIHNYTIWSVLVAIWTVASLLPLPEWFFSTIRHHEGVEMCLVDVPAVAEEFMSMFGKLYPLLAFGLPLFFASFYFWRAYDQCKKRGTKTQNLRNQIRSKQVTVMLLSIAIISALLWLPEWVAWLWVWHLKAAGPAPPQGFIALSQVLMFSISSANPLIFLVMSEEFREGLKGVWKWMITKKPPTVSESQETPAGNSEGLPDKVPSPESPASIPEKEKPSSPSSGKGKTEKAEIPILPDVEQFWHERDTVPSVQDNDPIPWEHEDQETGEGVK
# Numbers without * were called inactive; x = no result shown; ! = a repeat was not active. In the library only some 3.5% were active in any assay of this set; here they are far more common.
SMILES,TEAD-YAP inh,MITF inh,FBW7 activator,GPR151 ag
CN(C)c1ccc(/C=C2/C(=O)NC(=S)N(Cc3ccco3)C2=O)cc1,14,76*,-1,0
CN1CCN(Cc2ccccc2[N+](=O)[O-])CC1,9,47,0,0
C[C@@H]1Cc2c(Cl)cc(C(=O)NC(Cc3ccccc3)C(=O)O)c(O)c2C(=O)O1 (stereo partly specified),12,19,0,-1
CCn1nc(-c2ccc([N+](=O)[O-])cc2)nc2c(=O)n(C)c(=O)nc1-2,70*,9,0,-8
c1ccc(C2=NCCN3C2C3c2ccccc2)cc1 (stereo unspecified),1,-5,0,2
COc1cc(NC(=O)CN2C(=O)C(C)N=C(c3ccccc3)c3ccccc32)cc(OC)c1 (stereo unspecified),37*,5,0,0
Cc1cccc(CN2CCN(C(=O)Cc3ccccc3)CC2)c1,6,37,0,1
Cc1ccc(-n2c(/C=C/c3cccnc3)nc3ccccc3c2=O)cc1,10,5,0,0
COc1ccc(-n2cnc3cc(C(=O)N4CCC5(CC4)OCCO5)ccc32)cc1,48*,2,0,0
O=C1CC(=O)N(c2ccc(Br)cc2)C(=O)N1,-4,-1,0,-1
CCOC(=O)C1C2NC(=S)N(c3ccccc3)C1(C)Oc1c(OCC)cccc12 (stereo unspecified),-7,35,0,0
COc1ccc(C[C@H]2NC[C@H](O)[C@H]2OC(C)=O)cc1,103*,-4,0,4
CC(=O)O[C@H]1C[C@H](O[C@H]2[C@@H](O)C[C@H](O[C@H]3[C@@H](O)C[C@H](O[C@H]4CC[C@@]5(C)C(CCC6C5C[C@@H](O)[C@]5(C)[C@@H](C7=CC(=O)OC7)CC[C@]65O)C4)O[C@@H]3C)O[C@@H]2C)O[C@H](C)[C@H]1O[C@@H]1O[C@H](CO)[C@@H](O)[C@H](O)[C@H]1O (stereo partly specified),100*,16,0,2
COc1ccc(/C=C2\CCCc3c(-c4ccccc4)cc(-c4ccccc4)[n+](C)c32)cc1,92*,-3,0,1
O=C1C2Cc3ccccc3CN2C(=S)N1c1ccc([N+](=O)[O-])cc1 (stereo unspecified),-12,0,0,0
O=C(Cc1ccccc1)N1CCN(Cc2ccccn2)CC1,0,47,-1,0
CC(C)[C@@H]1NC(=O)[C@H](C)OC(=O)[C@@H](C(C)C)NC(=O)[C@@H](C(C)C)OC(=O)[C@H](C(C)C)NC(=O)[C@H](C)OC(=O)[C@@H](C(C)C)NC(=O)[C@@H](C(C)C)OC(=O)[C@H](C(C)C)NC(=O)[C@H](C)OC(=O)[C@@H](C(C)C)NC(=O)[C@@H](C(C)C)OC1=O,96*,2,0,2
NNC(=O)c1nnn(-c2nonc2N)c1Cn1cnc([N+](=O)[O-])n1,-1,0,0,0
C[C@]12CC[C@H]3[C@@H](CC[C@]4(O)C[C@@H](O)CC[C@]34C=O)[C@@]1(O)CC[C@@H]2C1=CC(=O)OC1,101*,18,0,1
Cc1ccc2oc(C(=O)OC(C)C(C)CN(C)C)cc2c1 (stereo unspecified),17,10,2.5*,-2
COc1ccc(C2SCC(=O)Nc3c2c(-c2ccccc2)nn3-c2ccccc2)cc1OC (stereo unspecified),52*,19,1,0
N#Cc1ccc(NC(=O)CSc2nnc(N)s2)cc1Cl,4,-10,0,0
CCCCOc1ccc(C(=O)Nc2ccc(Cl)cc2C(=O)c2ccccc2Cl)cc1,-2,6,0,-2
CCOC(=O)C1=C(NC(=S)NC(=O)c2ccccc2)c2ccccc2CC12CCCC2,41*,17,0,0
CCN(CC)c1ccc(CNCCc2c(C)[nH]c3ccccc23)cc1,9,75*,0,0
SMILES,TEAD-YAP inh,MITF inh,FBW7 activator,GPR151 ag
Cc1ccccc1CN1CCN(Cc2ccccc2Cl)CC1,12,11,0,0
Cc1ccc(/C=C2/C(=O)NC(=O)N(C)C2=O)cc1,-6,-1,0,0
CN1CC=C(c2noc(CCC(=O)Nc3cccc(Cl)c3)n2)CC1,11,36,1.9*,-1
COc1ccc(/C=C/c2nc3ccccc3c(=O)n2-c2ccc(C)cc2)cc1,-12,5,0,-1
COc1ccc(N2CCN(CCC#N)CC2)cc1,0,57*,0,0
Fc1cnc(Nc2ccc(-n3cnc(N4CCOCC4)n3)cc2)cc1-c1cn[nH]c1 (tested in a mixture with another compound),36*,11,0,0
COc1ccccc1/C=C1\CCCc2c(-c3ccccc3)cc(-c3ccccc3)[n+](C)c21,95*,14,0,2
O=C(NC(O)C(Cl)(Cl)Cl)c1ccncc1 (stereo unspecified),6,4,0,-1
N#CC(C#N)=Cc1ccc(O)c(O)c1,8,74*!,0,-1
C=CCOc1ccc(/C=C(\C)[N+](=O)[O-])cc1OC,42*,3,0,0
CC1(C)C(C(=O)N2CCc3nnc(CNC(=O)C4CCOC4)n3CC2)C1(C)C (stereo unspecified),4,7,0,0
C=CCN1C(=O)/C(=C/c2ccco2)C(=O)NC1=S,8,77*,-1,-1
COc1ccc(OC)c(N2C(=O)/C(=C\c3ccco3)C(=O)NC2=S)c1,-7,79*,0,4
COc1ccc(N2CCN(Cc3ccc(F)cc3F)CC2)cc1,-3,56*,0,-2
COc1cc2c(cc1OC)[C@@H]1C(=O)c3ccc4c(c3O[C@@H]1CO2)C[C@H](C(C)C)O4,68*,13,0,2
C[C@H]1CCC/C=C/[C@@H]2C[C@H](O)C[C@H]2[C@H](O)/C=C/C(=O)O1,68*,11,0,-3
O=P1(N2CCN(c3ccccc3)CC2)CC=CC1,5,18,1,0
COc1ccc(F)c(C2NCc3ccccc3-n3cccc32)c1 (stereo unspecified),-4,5,0,0
CCn1cnc2c(Nc3cccc(Cl)c3)nc(N[C@@H]3CCCC[C@@H]3N)nc21,46*,-4,0,2
COC(=O)NP(=O)(NNc1ccccc1)OC (stereo unspecified),-3,16,0,1
COC(=O)C1(O)c2ccccc2-c2ccccc21,2,15,0,-1
C[n+]1c2ccccc2nc2ccc(NC3CCCCC3N)cc21 (stereo unspecified),77*,20,0,0
O=C(NC1CCCCC1)C(Cl)(Cl)Cl,-2,-13,0,-1
N/C(=N\[N+](=O)[O-])N/N=C\c1ccc(-c2ccccc2C(=O)O)o1,14,2,0,1
CN1CC=C(c2noc(CCC(=O)Nc3ccc(F)c(Cl)c3)n2)CC1,-1,39,2.1*,-1
